PubChem BioAssay
Inconclusive results are not listed. The source made the active and inactive calls. Unless noted, no stated cut-off is given here; in the data, active means response above about 15%; inactive means the rest.

Key:
[1] = rapamycin-like changes in RPL19A-GFP expression – cell-based, S. cerevisiae, multiplex flow cytometry, primary screen (AID 1862; in the data active means percent of DMSO control GFP below about 86%;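 further: lower values mimic rapamycin by blocking the RPL19A rise seen in DMSO cells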); details: S. cerevisiae RPL19A-GFP strain, flow cytometry fluorescence, 3 h; at 10 µM; stronger effect = lower value
[2] = TOR pathway GLN3 branch reporter MEP2-GFP changes – S. cerevisiae, multiplex flow cytometry, primary screen (AID 1867;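 active means GFP response, as percent of the DMSO control, above the screen-wide mean plus 3 SD, about 139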;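 further: median GFP channel fluorescence of barcode-gated MEP2-GFP cells measured by flow cytometry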); details: S. cerevisiae MEP2-GFP strain, 3 h, at 10 µM, stronger effect = higher value, 100% means same as DMSO wells
[3] = TOR pathway RTG branch CIT2 reporter changes – S. cerevisiae, GFP fusion, multiplex flow cytometry, primary screen (AID 1870;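 active means percent response above a set limit, the screen-wide mean plus 3 SD, cut at about 130% in these data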;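 further: barcoded CIT2-GFP strain pooled with four other GFP strains with rapamycin as positive control; median GFP fluorescence per well over plate mean of DMSO wells so 100% = DMSO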); details: S. cerevisiae CIT2-GFP expression, 3 h, at 10 µM, stronger effect = higher value
[4] = TOR pathway LAP4-GFP level changes – S. cerevisiae, multiplex flow cytometry, primary screen (AID 1873;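 active means GFP signal, as percent of the solvent control, above the screen mean plus 3 SD, about 149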); details: S. cerevisiae LAP4-GFP expression, 3 h, at 10 µM, stronger effect = higher value
[5] = yeast AGP1-GFP level changes, GLN3 branch – cell-based, multiplex flow cytometry, S. cerevisiae, primary screen (AID 1887;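 active means GFP signal above the screen-wide mean plus 3 SD, that is over about 124.5% of the solvent control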;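 further: AGP1-GFP fusion strain of S. cerevisiae within a five-strain barcoded multiplex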); details: 3 h, at 10 µM, stronger effect = higher value
[6] = reduced mouse 2C T cell binding to pMHC/ICAM-1 vesicles – MLPCN validation set, flow cytometry, LFA-1/ICAM-1 modulator project, pilot screen (AID 2523;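 active means response below a set limit, under 55% cells CD8-positive and vesicle-bound, and CD8 cells' 90th-percentile brightness under 279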;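 on vesicle binding response: mean PE anti-B7-1 fluorescence of CD8+ cells relative to row control; 100% = QL9-loaded vesicles with DMSO vehicle in the same plate row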); details: 2C mouse CD8+ T cells, at 7 µM, stronger effect = lower value; double positive events: measured here: CD8+/vesicle+ event percentage
[7] = target: Integrin beta-1 (Homo sapiens) + Integrin alpha-4 (Homo sapiens) (UniProt P13612+P05556); assay: alpha4beta1 integrin LIBS antibody binding reduction – U937 cells, HUTS-21 mAb, flow cytometry, validation set, VLA-4 allosteric modulator project, pilot screen (AID 2674;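 active means inhibition above 50%, about 3 SD of the validation set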;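 further: antibody binding induced by the VLA-4 ligand LDV present at three times its Kd; 0% = LDV ligand with antibody and no compound and 100% = antibody without LDV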); details: HUTS-21 LIBS mAb binding, at 6.7 µM, stronger effect = higher value, binding induced by LDV ligand
Sequence of Integrin beta-1 (Homo sapiens) + Integrin alpha-4 (Homo sapiens) (P05556 whole entry, looked up): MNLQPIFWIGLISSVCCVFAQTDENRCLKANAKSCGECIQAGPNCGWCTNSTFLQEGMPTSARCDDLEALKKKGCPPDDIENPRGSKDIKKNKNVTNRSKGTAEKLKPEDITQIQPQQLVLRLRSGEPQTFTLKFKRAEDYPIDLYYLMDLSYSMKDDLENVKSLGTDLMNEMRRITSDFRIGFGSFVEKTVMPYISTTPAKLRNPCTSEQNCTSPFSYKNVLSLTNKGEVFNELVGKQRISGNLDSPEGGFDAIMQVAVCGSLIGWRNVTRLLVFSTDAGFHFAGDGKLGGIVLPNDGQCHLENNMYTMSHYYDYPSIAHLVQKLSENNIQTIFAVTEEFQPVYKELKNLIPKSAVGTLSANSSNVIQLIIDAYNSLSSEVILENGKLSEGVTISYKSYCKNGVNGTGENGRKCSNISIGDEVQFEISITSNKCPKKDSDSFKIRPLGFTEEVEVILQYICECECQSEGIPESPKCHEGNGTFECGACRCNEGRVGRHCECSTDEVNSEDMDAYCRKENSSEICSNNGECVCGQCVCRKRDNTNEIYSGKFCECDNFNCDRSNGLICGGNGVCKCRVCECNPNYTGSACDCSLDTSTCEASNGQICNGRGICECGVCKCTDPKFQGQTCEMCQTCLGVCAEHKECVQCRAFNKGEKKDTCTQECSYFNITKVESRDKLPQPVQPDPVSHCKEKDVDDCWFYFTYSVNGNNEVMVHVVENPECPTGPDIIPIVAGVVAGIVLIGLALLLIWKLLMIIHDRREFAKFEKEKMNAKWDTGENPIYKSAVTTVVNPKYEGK
Sequence of Integrin beta-1 (Homo sapiens) + Integrin alpha-4 (Homo sapiens) (P13612 whole entry, looked up): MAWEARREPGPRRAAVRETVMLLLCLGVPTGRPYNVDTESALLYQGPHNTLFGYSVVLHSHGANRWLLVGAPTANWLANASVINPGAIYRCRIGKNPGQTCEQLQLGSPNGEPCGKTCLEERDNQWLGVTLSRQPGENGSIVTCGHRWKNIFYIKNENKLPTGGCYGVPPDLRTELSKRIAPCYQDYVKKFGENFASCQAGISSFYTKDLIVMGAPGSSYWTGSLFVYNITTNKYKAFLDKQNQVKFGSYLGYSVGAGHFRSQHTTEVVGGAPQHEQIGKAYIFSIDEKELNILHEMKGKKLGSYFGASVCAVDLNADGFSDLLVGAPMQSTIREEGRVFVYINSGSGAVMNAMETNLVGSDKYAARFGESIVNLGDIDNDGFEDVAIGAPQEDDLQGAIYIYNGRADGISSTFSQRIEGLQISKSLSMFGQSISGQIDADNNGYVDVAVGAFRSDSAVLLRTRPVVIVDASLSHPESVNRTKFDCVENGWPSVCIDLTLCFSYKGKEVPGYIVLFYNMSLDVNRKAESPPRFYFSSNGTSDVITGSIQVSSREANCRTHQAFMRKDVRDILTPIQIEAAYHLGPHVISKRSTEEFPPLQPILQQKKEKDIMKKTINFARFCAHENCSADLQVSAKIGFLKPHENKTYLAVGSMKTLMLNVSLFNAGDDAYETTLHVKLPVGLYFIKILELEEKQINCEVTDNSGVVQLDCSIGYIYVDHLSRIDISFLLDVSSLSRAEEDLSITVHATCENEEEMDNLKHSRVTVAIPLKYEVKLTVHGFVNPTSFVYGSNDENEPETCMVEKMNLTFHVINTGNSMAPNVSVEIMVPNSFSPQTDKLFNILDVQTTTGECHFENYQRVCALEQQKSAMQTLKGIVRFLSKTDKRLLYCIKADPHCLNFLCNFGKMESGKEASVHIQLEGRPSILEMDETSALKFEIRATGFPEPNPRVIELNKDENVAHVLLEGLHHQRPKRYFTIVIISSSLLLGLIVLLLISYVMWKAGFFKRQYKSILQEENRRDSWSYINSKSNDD

[8] = calorie-restriction mimetic ROS inhibitors, yeast – validation compound set, pilot screen (AID 2706;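 active means superoxide response below 65% of plate, a cut near 3 SD across the whole screen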;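 further: yeast exposed to compound for one week at 30 degrees C before staining; 100% = mean of all compound wells on the same plate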); details: S. cerevisiae aging, superoxide DHE fluorescence; at 10 µM; stronger effect = lower value
[9] = target: Beta-adrenergic receptor kinase 1 (Homo sapiens) (UniProt P25098); assay: GRK2 binders displacing RNA aptamer, biochemical, validation, human GRK2, bead flow cytometry (AID 488806;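 active means aptamer binding inhibition above 30%, about 3 SD of noise from non-fluorescent compounds; inactive means inhibition at or below 30%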); details: bead-bound GRK2, FAM-aptamer displacement, at 10 µM, stronger effect = higher value
Sequence of Beta-adrenergic receptor kinase 1 (Homo sapiens) (P25098 whole entry, looked up): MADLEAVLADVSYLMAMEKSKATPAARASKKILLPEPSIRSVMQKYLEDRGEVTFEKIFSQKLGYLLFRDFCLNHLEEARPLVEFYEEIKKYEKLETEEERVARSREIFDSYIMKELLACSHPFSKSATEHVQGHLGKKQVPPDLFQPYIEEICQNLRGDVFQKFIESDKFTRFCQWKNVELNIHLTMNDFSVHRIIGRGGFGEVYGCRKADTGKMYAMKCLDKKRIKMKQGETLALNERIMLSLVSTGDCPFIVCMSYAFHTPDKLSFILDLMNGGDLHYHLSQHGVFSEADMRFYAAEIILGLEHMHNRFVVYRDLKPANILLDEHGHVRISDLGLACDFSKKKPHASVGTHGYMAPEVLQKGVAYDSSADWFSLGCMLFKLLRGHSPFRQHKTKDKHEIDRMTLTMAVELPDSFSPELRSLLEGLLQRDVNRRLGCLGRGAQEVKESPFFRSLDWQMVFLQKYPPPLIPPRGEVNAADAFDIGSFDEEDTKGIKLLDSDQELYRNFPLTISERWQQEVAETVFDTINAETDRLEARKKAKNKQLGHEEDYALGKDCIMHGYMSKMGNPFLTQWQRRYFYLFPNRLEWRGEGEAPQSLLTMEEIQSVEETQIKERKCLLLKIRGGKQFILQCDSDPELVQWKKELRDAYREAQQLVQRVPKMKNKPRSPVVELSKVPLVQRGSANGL

[10] = target: Beta-2 adrenergic receptor (Homo sapiens) (UniProt P07550); assay: agonist-induced loss of surface beta2AR – cell-based, FAP fluorogen, flow cytometry, validation set, pilot screen (AID 504459;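 active means percent response above 42, roughly 3 SD of non-fluorescent test compounds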;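 further: agonist-driven loss of surface beta2AR via internalization measured by FAP dye flow cytometry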); details: Am2.2-beta2AR cells, at 10 µM, stronger effect = higher value
Sequence of Beta-2 adrenergic receptor (Homo sapiens) (P07550 whole entry, looked up): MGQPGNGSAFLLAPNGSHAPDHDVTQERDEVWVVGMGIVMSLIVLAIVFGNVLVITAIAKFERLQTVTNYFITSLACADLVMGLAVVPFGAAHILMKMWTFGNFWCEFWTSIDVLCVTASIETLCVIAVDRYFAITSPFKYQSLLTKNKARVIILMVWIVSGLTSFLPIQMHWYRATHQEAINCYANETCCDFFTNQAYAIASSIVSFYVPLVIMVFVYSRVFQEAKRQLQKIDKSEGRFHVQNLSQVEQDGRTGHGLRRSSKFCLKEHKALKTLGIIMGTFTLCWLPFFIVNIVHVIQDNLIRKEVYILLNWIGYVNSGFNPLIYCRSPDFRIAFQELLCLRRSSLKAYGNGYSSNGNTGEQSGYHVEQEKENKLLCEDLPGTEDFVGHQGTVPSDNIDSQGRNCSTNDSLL

[11] = target: AP-2 complex subunit beta (Homo sapiens) (UniProt P63010); assay: beta-arrestin/AP2 interaction blockers – biochemical, validation set, GST-AP2 beads, flow cytometry, pilot screen (AID 504541;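 active means inhibition above 54%, about 3 SD of non-fluorescent compounds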;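 further: AP2 carries R879A mutation and is captured from E. coli lysate; bead-bound FITC arrestin peptide fluorescence measuring arrestin peptide binding to AP2; 0% = DMSO wells and 100% = excess unlabeled arrestin peptide control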); details: FITC arrestin peptide, at 10 µM, stronger effect = higher value, AP2 beta2 appendage fragment, R879A mutant
Sequence of AP-2 complex subunit beta (Homo sapiens) (P63010 whole entry, looked up, the tested form may be a part, one chain of several): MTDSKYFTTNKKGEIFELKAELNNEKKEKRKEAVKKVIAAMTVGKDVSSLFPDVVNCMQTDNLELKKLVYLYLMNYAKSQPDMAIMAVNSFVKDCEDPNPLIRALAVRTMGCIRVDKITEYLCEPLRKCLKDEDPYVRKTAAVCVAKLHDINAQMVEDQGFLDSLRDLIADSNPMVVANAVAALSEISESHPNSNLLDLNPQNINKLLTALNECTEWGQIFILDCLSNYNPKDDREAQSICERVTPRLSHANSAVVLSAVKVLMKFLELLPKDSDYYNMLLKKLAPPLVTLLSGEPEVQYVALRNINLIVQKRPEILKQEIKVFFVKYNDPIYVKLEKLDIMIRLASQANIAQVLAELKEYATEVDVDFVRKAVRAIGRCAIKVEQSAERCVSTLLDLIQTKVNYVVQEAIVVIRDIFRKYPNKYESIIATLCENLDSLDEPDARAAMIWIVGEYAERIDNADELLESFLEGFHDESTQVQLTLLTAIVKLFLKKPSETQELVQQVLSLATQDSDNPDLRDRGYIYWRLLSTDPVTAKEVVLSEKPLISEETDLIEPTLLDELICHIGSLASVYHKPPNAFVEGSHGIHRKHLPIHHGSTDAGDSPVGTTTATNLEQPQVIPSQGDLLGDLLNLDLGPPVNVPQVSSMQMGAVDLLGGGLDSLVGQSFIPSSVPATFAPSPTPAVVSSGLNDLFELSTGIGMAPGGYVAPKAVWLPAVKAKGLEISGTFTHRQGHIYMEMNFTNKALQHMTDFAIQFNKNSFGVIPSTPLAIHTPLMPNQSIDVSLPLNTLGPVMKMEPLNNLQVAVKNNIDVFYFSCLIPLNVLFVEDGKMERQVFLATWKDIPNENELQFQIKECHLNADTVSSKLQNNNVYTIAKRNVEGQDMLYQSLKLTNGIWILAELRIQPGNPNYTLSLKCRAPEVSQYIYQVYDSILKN

[12] = cytosolic pH regulators acting via V-ATPase – S. cerevisiae, pHLuorin, HTS validation (AID 504600); details: V-ATPase proton transport, at 10 µM, stronger effect = higher value;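 further: plate controls were DMSO for no effect and reference compound for full effect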
[13] = test system: anti-desmoglein-3 scFv antibody binding to human DSG3; assay: blockers of pathogenic pemphigus antibody–desmoglein-3 binding – biochemical, validation compound set, bead-based, flow cytometry, pilot screen (AID 588368;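 active means binding below the plate cutoff, the plate median minus 3 SD, with a reading above zero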;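 further: signal is the median channel fluorescence of bead-bound GFP antibody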); details: Protein G beads, DSG3-Fc, scFv-GFP binding, at 10 µM, stronger effect = lower value
[14] = Nile Red efflux blockade in pump-expressing yeast – validation compound set, multiplex, phenotypic, pilot screen (AID 588506;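 active means efflux inhibition above 0.42, the validation set average plus 4 SD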;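 further: Nile Red retained in cells so higher fluorescence means more efflux inhibition; 0 = negative control wells and 1 = enniatin B 25 µM full block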); details: S. cerevisiae pump-expressing triplex, Nile Red efflux flow cytometry; at 10 µM; stronger effect = higher value; the pumps come from Candida albicans
[15] = target: ATP-binding cassette sub-family B member 6 (Homo sapiens) (UniProt Q9NP58); assay: blockers of ABCB6-driven porphyrin uptake – K562-ABCB6 cells, flow cytometry, validation set, pilot screen (AID 588550;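 active means inhibition above the screen-wide mean plus 3 SD, about 51%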;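 further: 0% = DMSO wells and 100% = benzethonium chloride 70 µM positive control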); details: K562-ABCB6 porphyrin accumulation, 1 h, at 10 µM, stronger effect = higher value
Sequence of ATP-binding cassette sub-family B member 6 (Homo sapiens) (Q9NP58 whole entry, looked up): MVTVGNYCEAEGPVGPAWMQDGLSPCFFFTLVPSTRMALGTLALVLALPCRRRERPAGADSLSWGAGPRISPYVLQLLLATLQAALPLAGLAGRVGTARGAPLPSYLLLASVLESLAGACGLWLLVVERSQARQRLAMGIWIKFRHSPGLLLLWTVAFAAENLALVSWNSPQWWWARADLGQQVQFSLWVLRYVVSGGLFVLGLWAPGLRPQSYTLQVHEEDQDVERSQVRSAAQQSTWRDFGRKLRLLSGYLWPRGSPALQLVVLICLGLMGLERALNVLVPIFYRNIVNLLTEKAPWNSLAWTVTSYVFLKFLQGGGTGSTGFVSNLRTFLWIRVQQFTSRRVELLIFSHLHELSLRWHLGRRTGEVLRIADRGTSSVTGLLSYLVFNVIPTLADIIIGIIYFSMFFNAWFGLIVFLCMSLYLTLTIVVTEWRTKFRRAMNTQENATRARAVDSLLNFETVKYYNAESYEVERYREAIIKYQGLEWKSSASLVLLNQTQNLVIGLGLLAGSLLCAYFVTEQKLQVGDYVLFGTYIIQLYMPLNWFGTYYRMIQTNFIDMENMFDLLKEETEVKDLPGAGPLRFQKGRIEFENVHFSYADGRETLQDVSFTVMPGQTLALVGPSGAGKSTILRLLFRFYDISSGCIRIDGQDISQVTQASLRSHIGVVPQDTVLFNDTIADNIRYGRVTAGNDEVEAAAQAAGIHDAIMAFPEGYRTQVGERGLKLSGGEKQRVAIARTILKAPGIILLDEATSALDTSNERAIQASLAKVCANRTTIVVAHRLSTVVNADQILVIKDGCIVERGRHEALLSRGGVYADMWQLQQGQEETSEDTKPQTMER

[16] = AML differentiation inducers, ER-HoxA9 marrow cells – cell-based, GFP/MAC1 double positive, flow cytometry, validation set, primary screen (AID 588685;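 active means differentiation response of at least 50%, scaled between solvent and reference control, from cells with both markers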;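 further: compound exposure lasts four days before antibody staining and flow analysis; 0% = DMSO wells and 100% = 5 µM fulvestrant positive control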); details: stronger effect = higher value, normalized: vehicle 0, fulvestrant 100

| Structure (SMILES) | percent of DMSO control GFP [1] | GFP response vs DMSO [2] | percent response of DMSO control [3] | GFP response vs DMSO [4] | GFP response, % of DMSO [5] | double positive events [6] [%] | vesicle binding response [6] | inhibition [7] | superoxide response (% of plate) [8] | aptamer binding inhibition [9] | response [10] | inhibition [11] | response [12] | binding (% of control) [13] | efflux inhibition (fraction of control) [14] | inhibition [15] | differentiation response [16] |
| --- | --- | --- | --- | --- | --- | --- | --- | --- | --- | --- | --- | --- | --- | --- | --- | --- | --- |
| COc1cc2c(cc1OC)/C(=C/c1ccc(Cl)cc1)C(=O)OC2 | 87.8% (inactive) | 108% (inactive) | 95.2% (inactive) | 83.1% (inactive) | 85.7% (inactive) | 63.9 | 155% (inactive) | -7.12% (inactive) | 95.8% (inactive) | 4% (inactive) | -8.94% (inactive) | 10.1% (inactive) | -2.13% (inactive) | 104% (inactive) | 0.3 (inactive) | 1% (inactive) | -2.46% (inactive) |
| COCCn1c(SCCOc2ccccc2)nc2ccccc2c1=O | 99.8% (inactive) | 108% (inactive) | 103% (inactive) | 103% (inactive) | 96.8% (inactive) | 54 | 154% (inactive) | 6.95% (inactive) | 104% (inactive) | 5% (inactive) | -6.97% (inactive) | -3.51% (inactive) | 0.42% (inactive) | 103% (inactive) | 0.36 (inactive) | 18% (inactive) | 1.28% (inactive) |
| COC(=O)c1ccc(NC(=O)c2ccccc2SC)cc1 | 97.8% (inactive) | 104% (inactive) | 102% (inactive) | 106% (inactive) | 91.8% (inactive) | 58.4 | 132% (inactive) | 1.62% (inactive) | 109% (inactive) | 2% (inactive) | 1.63% (inactive) | 18.8% (inactive) | -1.67% (inactive) | 99% (inactive) | -0.26 (inactive) | 1% (inactive) | 5.13% (inactive) |
| c1ccc(Nc2cccc3c(Nc4ccccc4)cccc23)cc1 | 104% (inactive) | 107% (inactive) | 105% (inactive) | 88.7% (inactive) | 97.8% (inactive) | 62 | 284% (inactive) | -28.5% (inactive) | 98.3% (inactive) | 1% (inactive) | 6.03% (inactive) | 21.9% (inactive) | 0.51% (inactive) | 91.6% (inactive) | 0.18 (inactive) | -26% (inactive) | 14.9% (inactive) |
| Oc1ccccc1OCCOc1ccccc1OCCOc1ccccc1O | 100% (inactive) | 108% (inactive) | 105% (inactive) | 117% (inactive) | 110% (inactive) | 62.1 | 245% (inactive) | 15.9% (inactive) | 97.2% (inactive) | -2% (inactive) | -15.9% (inactive) | 1.79% (inactive) | -8.12% (inactive) | 112% (inactive) | -0.04 (inactive) | 6% (inactive) | -6.96% (inactive) |
| C[C@]12CC[C@@H]3c4ccc(O)cc4CC[C@H]3[C@@H]1C[C@@H](O)[C@@H]2O[C@@H]1O[C@H](C(=O)O)[C@@H](O)[C@H](O)[C@H]1O | 90.6% (inactive) | 113% (inactive) | 108% (inactive) | 77% (inactive) | 104% (inactive) | 61.7 | 249% (inactive) | -10% (inactive) | 109% (inactive) | 4% (inactive) | -7.17% (inactive) | -6.28% (inactive) | -6.58% (inactive) | 105% (inactive) | 0.12 (inactive) | 8% (inactive) | -4.91% (inactive) |
| CN(C)CCOC(c1ccccc1)c1ccccc1 | 94.4% (inactive) | 123% (inactive) | 115% (inactive) | 87.5% (inactive) | 89.4% (inactive) | 43.1 | 107% (inactive) | 1.61% (inactive) | 96.7% (inactive) | -1% (inactive) | -13.1% (inactive) | 29.6% (inactive) | -7.12% (inactive) | 98% (inactive) | 0.52 (active) | 2% (inactive) | 1.64% (inactive) |
| Cc1ccc2c(c1)c1c3n2CCCN(Cc2ccccc2)C3CCC1 (stereo not drawn) | 100% (inactive) | 104% (inactive) | 105% (inactive) | 103% (inactive) | 92.5% (inactive) | 77.6 | 490% (inactive) | -27.7% (inactive) | 81.8% (inactive) | 0% (inactive) | 14.8% (inactive) | -2.35% (inactive) | -2.93% (inactive) | 102% (inactive) | 0.33 (inactive) | 6% (inactive) | 8.8% (inactive) |
| CC(=O)NC(Cc1c[nH]c2ccccc12)C(=O)N/N=C/c1ccccc1 (stereo not drawn) | 98.6% (inactive) | 108% (inactive) | 104% (inactive) | 99.1% (inactive) | 98.6% (inactive) | 62.8 | 200% (inactive) | -15.8% (inactive) | 98% (inactive) | -3% (inactive) | -1.6% (inactive) | 60.7% (active) | -13.1% (inactive) | 104% (inactive) | 0 (inactive) | -12% (inactive) | -3.11% (inactive) |
